# Structures can show the parent of a compound that is named as a salt. ± gives the standard deviation of the averaged measurements.
# What was measured:
# Assay in all cases: growth (OD600 after 10 h); higher = more growth (less inhibition)
# [1] = tested on: E. coli TESEC Alr+ wild-type control; conditions: compound 0.1 mM; raw OD600 reference: median of DMSO wells 0.241, cell-free background 0.041
# Method: (§1)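 TESEC Mtb Alr E. coli, or the Alr+ wild-type control, in 384-well plates with Prestwick library compounds at 0.1 mM and 1% DMSO, across arabinose induction levels of 1E3 to 1E7 nM. Growth is read as OD600 after 10 h at 37 °C in triplicate biological replicates.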
# E. coli TESEC Mtb Alr [2] = conditions: compound 0.1 mM
# Method: as §1
# E. coli TESEC Mtb Asd = conditions: compound 0.1 mM
# Method: (§2)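 TESEC E. coli strains in which the native enzyme is deleted and replaced by arabinose-inducible Mtb Asd, DapB, CysH or TrpD, each grown in its selective medium. Strains were screened against the Prestwick library at 0.1 mM and 1% DMSO in 384-well format at low and high arabinose induction. Growth is read as OD600 after 10 h in triplicate.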
# E. coli TESEC Mtb DapB = conditions: compound 0.1 mM
# Method: as §2
# [3] = tested on: E. coli TESEC Alr+ wild-type control; conditions: compound 0.1 mM; raw OD600 reference: median of DMSO wells 0.49, cell-free background 0.052
# Method: (§3)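 TESEC Mtb Alr E. coli (ΔaraC ΔtolC ΔentC Δalr ΔdadX, arabinose-inducible Mtb Alr) or the Alr+ wild-type control strain, grown in defined M9-fructose medium without D-alanine in 96-well plates with Prestwick library compounds at 0.1 mM and 1% DMSO. Low Alr induction is 0.1 µM arabinose and high induction is 10 mM arabinose.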
# E. coli TESEC Mtb Alr [4] = conditions: compound 0.1 mM; remark: listed apart in the source
# Method: as §3
# [5] = arabinose 1000 nM, raw OD600 reference: median of DMSO wells 0.294, cell-free background 0.041
# [6] = arabinose 10000 nM, raw OD600 reference: median of DMSO wells 0.264, cell-free background 0.041
# [7] = arabinose 100000 nM, raw OD600 reference: median of DMSO wells 0.201, cell-free background 0.041
# [8] = arabinose 1000000 nM, raw OD600 reference: median of DMSO wells 0.193, cell-free background 0.041
# [9] = arabinose 10000000 nM, raw OD600 reference: median of DMSO wells 0.146, cell-free background 0.041
# [10] = arabinose induction (level): High, raw OD600 reference: median of DMSO wells 0.331, cell-free background 0.041
# [11] = arabinose induction (level): Low, raw OD600 reference: median of DMSO wells 0.417, cell-free background 0.041
# [12] = arabinose induction (level): High, raw OD600 reference: median of DMSO wells […], cell-free background 0.041
# [13] = arabinose induction (level): Low, raw OD600 reference: median of DMSO wells 0.227, cell-free background 0.041
# [14] = arabinose 100 nM, raw OD600 reference: median of DMSO wells 0.413, cell-free background 0.052
# [15] = arabinose 10000000 nM, raw OD600 reference: median of DMSO wells […], cell-free background 0.052
SMILES,growth [1],growth (E. coli TESEC Mtb Alr [2]; [5]),growth (E. coli TESEC Mtb Alr [2]; [6]),growth (E. coli TESEC Mtb Alr [2]; [7]),growth (E. coli TESEC Mtb Alr [2]; [8]),growth (E. coli TESEC Mtb Alr [2]; [9]),growth (E. coli TESEC Mtb Asd; [10]),growth (E. coli TESEC Mtb Asd; [11]),growth (E. coli TESEC Mtb DapB; [12]),growth (E. coli TESEC Mtb DapB; [13]),growth [3],growth (E. coli TESEC Mtb Alr [4]; [14]),growth (E. coli TESEC Mtb Alr [4]; [15])
C[C@@H]1C[C@H]2[C@@H]3C[C@H](F)C4=CC(=O)C=C[C@]4(C)[C@@]3(Cl)[C@@H](O)C[C@]2(C)[C@H]1C(=O)COC(=O)C(C)(C)C [Clocortolone pivalate],0.24 ± 0.0038,0.307 ± 0.0044,0.29 ± 0.013,0.206 ± 0.031,0.2 ± 0.027,0.151 ± 0.0033,0.198 ± 0.0099,0.322 ± 0.059,0.21 ± 0.0076,0.254 ± 0.0078,0.477 ± 0.013,0.433 ± 0.0058,0.377 ± 0.017
O=C(O)c1cccnc1 [Niacin],0.28 ± 0.0091,0.346 ± 0.021,0.304 ± 0.0045,0.243 ± 0.0028,0.238 ± 0.0034,0.152 ± 0.0078,0.397 ± 0.019,0.461 ± 0.0099,0.211 ± 0.016,0.238 ± 0.0084,0.522 ± 0.086,0.423 ± 0.028,0.431 ± 0.014
C[C@]12C=CC(=O)C=C1CC[C@@H]1[C@@H]2C(=O)C[C@@]2(C)[C@H]1CC[C@]2(O)C(=O)CO [Prednisone],0.221 ± 0.01,0.298 ± 0.017,0.256 ± 0.0052,0.203 ± 0.012,0.173 ± 0.0063,0.162 ± 0.0056,0.237 ± 0.029,0.414 ± 0.042,0.185 ± 0.0094,0.267 ± 0.014,0.479 ± 0.044,0.412 ± 0.005,0.352 ± 0.019
CN(C)CCCN1c2ccccc2Sc2ccc(Cl)cc21 [Chlorpromazine hydrochloride],0.0844 ± 0.00072,0.054 ± 0.0094,0.04817 ± 5.8e-05,0.0531 ± 0.008,0.0443 ± 0.00046,0.0452 ± 0.00035,0.0646 ± 0.0046,0.0699 ± 0.0027,0.13 ± 0.012,0.25 ± 0.08,0.105 ± 0.046,0.425 ± 0.0072,0.0848 ± 0.022
Cc1cc(C)nc(NS(=O)(=O)c2ccc(N)cc2)n1 [Sulfamethazine sodium salt],0.242 ± 0.0082,0.293 ± 0.015,0.252 ± 0.013,0.215 ± 0.016,0.165 ± 0.0038,0.142 ± 0.0032,0.408 ± 0.021,0.449 ± 0.042,0.191 ± 0.0082,0.269 ± 0.022,0.482 ± 0.088,0.413 ± 0.012,0.335 ± 0.0075
O=c1[nH]c(=O)n(C2CCCO2)cc1F (stereo not given) [Tegafur],0.2441 ± 0.0016,0.284 ± 0.0093,0.2613 ± 0.001,0.208 ± 0.0031,0.224 ± 0.013,0.135 ± 0.0053,0.366 ± 0.03,0.359 ± 0.091,0.2018 ± 0.0016,0.23 ± 0.032,0.586 ± 0.12,0.407 ± 0.011,0.346 ± 0.011
Nc1cc(-c2ccncc2)c[nH]c1=O [Amrinone],0.237 ± 0.0081,0.308 ± 0.015,0.277 ± 0.017,0.193 ± 0.012,0.188 ± 0.0077,0.162 ± 0.008,0.463 ± 0.012,0.385 ± 0.074,0.206 ± 0.0051,0.271 ± 0.011,0.446 ± 0.027,0.38 ± 0.043,0.362 ± 0.026
C[C@@H](O[C@H]1OCCN(Cc2n[nH]c(=O)[nH]2)[C@H]1c1ccc(F)cc1)c1cc(C(F)(F)F)cc(C(F)(F)F)c1 [Aprepitant],0.136 ± 0.0085,0.107 ± 0.0059,0.116 ± 0.033,0.0735 ± 0.0056,0.0675 ± 0.0089,0.0777 ± 0.0096,0.0693 ± 0.0052,0.0731 ± 0.019,0.128 ± 0.015,0.089 ± 0.023,0.386 ± 0.22,0.442 ± 0.012,0.0589 ± 0.0033
CCSc1ccc2c(c1)N(CCCN1CCN(C)CC1)c1ccccc1S2 [Thiethylperazine dimalate],0.0403 ± 0.00055,0.0413 ± 0.0013,0.0405 ± 0.0005,0.0425 ± 0.002,0.03993 ± 0.00021,0.0411 ± 0.00055,0.0483 ± 0.0004,0.0464 ± 0.0011,0.0474 ± 0.0002,0.04737 ± 0.00025,0.0499 ± 0.0032,0.0513 ± 0.00084,0.0544 ± 0.0021
CC(=O)O[C@@]12CO[C@@H]1C[C@H](O)[C@@]1(C)C(=O)[C@H](O)C3=C(C)[C@@H](OC(=O)[C@H](O)[C@@H](NC(=O)OC(C)(C)C)c4ccccc4)C[C@@](O)([C@@H](OC(=O)c4ccccc4)[C@H]21)C3(C)C [Docetaxel],0.266 ± 0.005,0.34 ± 0.0038,0.299 ± 0.014,0.311 ± 0.094,0.134 ± 0.011,0.206 ± 0.02,0.248 ± 0.011,0.373 ± 0.071,0.204 ± 0.016,0.229 ± 0.047,0.614 ± 0.12,0.4282 ± 0.0041,0.297 ± 0.0093
Cc1nccn1CC1CCc2c(c3ccccc3n2C)C1=O (stereo not given) [Ondansetron Hydrochloride],0.195 ± 0.004,0.272 ± 0.0034,0.252 ± 0.0038,0.246 ± 0.0034,0.304 ± 0.014,0.146 ± 0.0028,0.432 ± 0.06,0.191 ± 0.011,0.229 ± 0.013,0.183 ± 0.004,0.526 ± 0.11,0.365 ± 0.013,0.384 ± 0.0066
CCN(CC)CCNC(=O)c1ccc(N)cc1 [Procainamide hydrochloride],0.239 ± 0.0037,0.306 ± 0.019,0.2558 ± 0.0023,0.209 ± 0.043,0.192 ± 0.002,0.141 ± 0.0042,0.341 ± 0.0095,0.42 ± 0.039,0.192 ± 0.015,0.201 ± 0.0082,0.634 ± 0.046,0.408 ± 0.01,0.364 ± 0.0095
C[N+]1(C)CCC(=C(c2ccccc2)c2ccccc2)CC1 [Diphemanil methylsulfate],0.206 ± 0.0076,0.289 ± 0.01,0.255 ± 0.01,0.197 ± 0.013,0.16 ± 0.014,0.153 ± 0.0035,0.203 ± 0.027,0.352 ± 0.065,0.187 ± 0.015,0.25 ± 0.028,0.4312 ± 0.0036,0.4115 ± 0.0028,0.36 ± 0.015
CN(C)CCOC(=O)C(c1ccccc1)C1(O)CCCC1 (stereo not given) [Cyclopentolate hydrochloride],0.219 ± 0.0068,0.29 ± 0.0093,0.27 ± 0.01,0.183 ± 0.014,0.19 ± 0.018,0.133 ± 0.0078,0.198 ± 0.013,0.334 ± 0.1,0.192 ± 0.021,0.231 ± 0.045,0.54 ± 0.099,0.4313 ± 0.0024,0.316 ± 0.018
CCOc1ccccc1OC(c1ccccc1)C1CNCCO1 (stereo not given) [Reboxetine mesylate],0.203 ± 0.0099,0.265 ± 0.023,0.253 ± 0.012,0.2 ± 0.02,0.15 ± 0.0074,0.1507 ± 0.0007,0.249 ± 0.038,0.296 ± 0.061,0.15 ± 0.0036,0.183 ± 0.021,0.542 ± 0.061,0.402 ± 0.015,0.336 ± 0.022

# From the supplement of paper PMC9262897, “Low-cost anti-mycobacterial drug discovery using engineered E. coli” (Nature Communications, 2022)
